Only some compounds are listed: those with a hit (about 10% of all), similar ones and a draw of the others.
ALDH1A1 inh: inhibitors of human aldehyde dehydrogenase 1A1; Purified ALDH1A1, NADH fluorescence, propionaldehyde substrate; P00352; actives 7.3% (n = 220,000); Potency, µM (top dose mostly 75.3 µM), hits mostly inhibitors; AID 1030
Target sequence (P00352 whole entry, looked up): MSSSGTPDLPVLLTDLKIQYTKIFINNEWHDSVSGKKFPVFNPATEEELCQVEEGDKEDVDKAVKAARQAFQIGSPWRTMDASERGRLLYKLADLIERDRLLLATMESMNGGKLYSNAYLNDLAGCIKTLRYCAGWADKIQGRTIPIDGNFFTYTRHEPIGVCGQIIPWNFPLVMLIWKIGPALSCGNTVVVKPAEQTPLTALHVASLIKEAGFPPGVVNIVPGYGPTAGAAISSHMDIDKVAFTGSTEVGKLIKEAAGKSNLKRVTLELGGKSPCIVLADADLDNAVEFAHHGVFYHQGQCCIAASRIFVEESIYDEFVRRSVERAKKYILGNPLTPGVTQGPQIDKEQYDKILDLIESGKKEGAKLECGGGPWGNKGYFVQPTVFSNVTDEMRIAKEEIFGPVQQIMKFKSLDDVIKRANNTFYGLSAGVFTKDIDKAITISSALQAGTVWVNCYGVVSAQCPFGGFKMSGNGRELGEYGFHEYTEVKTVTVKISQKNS
PNC inhibitor: inhibitors of perinucleolar compartment assembly; PC3M PTB-GFP, PNC prevalence imaging, 16 h; active compounds read low; activity change (PNC), negative = inhibition, % at 10 µM; actives 3.1% (n = 140,000); AID 2417;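 active = readout at or below -70, meaning at least 70% loss of cells showing the perinucleolar compartment, a nuclear body marking cancer cells; inconclusive = readout between -30 and a set limit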
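Compounds are pinned in duplicate onto adhered PC3M cells stably expressing GFP-tagged PTB and incubated 16 h at 37 C. Cells are then fixed, nuclei stained with Hoechst, and PNC-positive cells counted.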
Lamin A splicing: LMNA splicing modulation; HeLa LMNA splicing GFP/RFP minigene ratio, 48 h; Potency, µM (titrated, usually from 46.1 µM), actives largely listed as inhibitors; actives 0.01% (n = 200,000); AID 1487; active = well fitted inhibition curve with a large enough effect in the signal ratio, with a control signal flat, not every such curve was filed as active; inconclusive = small, poorly fitted or top-dose-only effect, or effect the other way, or a change in a side signal; the % refers to the signal ratio
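Read-out is the ratio of GFP to DsRed2 object intensity, acquired by 488 nm laser-scanning cytometry on HeLa lamin A-EGFP minigene reporter cells. Compound incubation 48 hrs at 37 °C in Opti-MEM with 2% FBS; DMSO 0.5% final.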
HPGD block: HPGD (human) dehydrogenase inhibition. P15428. purified HPGD, NADH fluorescence kinetic, PGE2 substrate. Potency, µM, actives largely listed as inhibitors. actives 4.3% (n = 150,000). AID 894
Target sequence (P15428 whole entry, looked up): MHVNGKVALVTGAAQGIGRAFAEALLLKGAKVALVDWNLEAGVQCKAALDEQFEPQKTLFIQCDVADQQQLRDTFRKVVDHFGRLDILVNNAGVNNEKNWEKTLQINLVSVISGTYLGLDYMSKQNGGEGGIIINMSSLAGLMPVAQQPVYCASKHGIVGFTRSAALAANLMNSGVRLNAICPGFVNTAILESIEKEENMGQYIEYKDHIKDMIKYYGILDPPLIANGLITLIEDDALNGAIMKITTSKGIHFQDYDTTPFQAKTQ
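20 nM HPGD preincubated 15 min at room temperature with compound in 50 mM Tris-HCl pH 8, 0.01% Tween 20. Started with 1 mM NAD+ and 30 uM prostaglandin E2; NADH fluorescence (360/450 nm) read 5 times over 30-s intervals, last minus first.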
Luc counter: counter-screen: inhibitors of Kinase-Glo firefly luciferase; actives 0.28% (n = 200,000); Potency, µM (highest dose often 38.3 µM), usual class: inhibitors; Q27757; Kinase-Glo luciferase, ATP luminescence, 8 min; active = well fitted inhibition curve with a large enough effect; inconclusive = small, poorly fitted or top-dose-only effect; note: nearly all actives have a fitted effect of over 60% in size
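Recombinant Kinase-Glo luciferase, 10 uM ATP (linear range), luciferin; imidazole pH 7.2 / KCl / MgCl2 / Tween / BSA buffer; 8 min RT; luminescence.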
Of the large screens only hits and unclear results are named; the others gave an inactive call. Unless noted, calls come from the whole dose curve; as a rule, active = well fitted inhibition curve with a large enough effect (not every such curve was filed as active); inconclusive = small, poorly fitted or top-dose-only effect, or another doubt; inactive = no such curve, though single readings can be large or run the other way.

CCOC(=O)N1CCC(n2c(SCC(=O)NCCC3=CCCCC3)nc3ccccc3c2=O)CC1	ALDH1A1 inh 13µM, Lamin A splicing inconclusive
CCn1c(SCC(=O)Nc2cc(C)on2)nnc1-c1ccco1	ALDH1A1 inh inconclusive
Cc1ccccc1NC(=S)NCc1ccco1	none
CN(CCO)c1cc(Sc2nc3ccccc3s2)c2nonc2c1[N+](=O)[O-]	ALDH1A1 inh 25µM, Lamin A splicing inconclusive, HPGD block inconclusive
O=C1C=C(c2cccs2)C[C@H](c2ccccc2)[C@H]1n1nnc([N+](=O)[O-])n1	ALDH1A1 inh 7.9µM, PNC inhibitor inconclusive, Lamin A splicing inconclusive
COc1ccc(Cl)cc1NC(=S)NCc1ccco1	HPGD block 13µM
CC1(C)CC(=O)C(CC2=C(O)CC(C)(C)CC2=O)=C(O)C1	ALDH1A1 inh 8.91µM, PNC inhibitor inconclusive
CC1(C)NC(=O)N(CC(O)COc2cc3ccccc3cc2C(=O)N2CCCCC2)C1=O (stereo not given)	none
C=CCn1c(SCC(=O)NCCCC)nc2scc(-c3ccco3)c2c1=O	ALDH1A1 inh 20µM
O=C(NCCc1ccccc1)C(=O)NC1CCCCC1	none
CCc1sc(Nc2cccc(C)c2C)nc1-c1cc2cccc(OC)c2oc1=O	none (no result: ALDH1A1 inh, PNC inhibitor, HPGD block, Luc counter)
Cc1cc(C)cc(-n2ccnc2SCC(=O)Nc2nc3ccc(C)cc3s2)c1	none (no result: ALDH1A1 inh, PNC inhibitor, HPGD block, Luc counter)
CC1=CC(C)(C)NC(=S)N1c1cccc2ccccc12	ALDH1A1 inh 22µM
O=[N+]([O-])c1cc(/C=N/n2cnnc2)ccc1N1CCCC1	ALDH1A1 inh 1µM, Lamin A splicing inconclusive (no result: PNC inhibitor, HPGD block)
CCOc1ccc(CNC(=O)C(CC)n2nc(C)n3c(cc4occc43)c2=O)cc1OC (stereo not given)	PNC inhibitor -89, Lamin A splicing inconclusive
O=C(CNC(=S)NC(=O)c1ccc(Br)o1)c1ccccc1	Lamin A splicing inconclusive
FC(F)(F)c1cccc(NC(=S)Nc2ccc(Cl)c(Cl)c2)c1	ALDH1A1 inh 13µM (no result: PNC inhibitor, Lamin A splicing, HPGD block, Luc counter)
O=c1cc(CSc2nnc(COc3ccccc3Cl)o2)nc2sccn12	ALDH1A1 inh inconclusive, HPGD block 18µM
O=C(CC1CCCCC1)NCc1cn2ccsc2n1	HPGD block 22µM
O=[N+]([O-])c1cc(/C=N/O)ccc1N1CCCC1	ALDH1A1 inh 11µM, Lamin A splicing inconclusive (no result: PNC inhibitor, HPGD block)
COc1ccc2c(c1)c(C(C)=O)c(C)n2-c1ccccc1	PNC inhibitor inconclusive
CCOC(=O)c1[nH]c2c(c1C)C(=O)CC(c1ccc(OCC)c(OC)c1)C2 (stereo not given)	none
COc1ccc(-c2cc(C(F)(F)F)nc(SCC(=O)Nc3sc4c(c3C#N)CCC4)n2)cc1	ALDH1A1 inh inconclusive, HPGD block inconclusive
COc1ccc(Cc2nnc(NS(C)(=O)=O)s2)cc1	none
CN(C)S(=O)(=O)c1cccc(NC(=S)NCc2ccco2)c1	ALDH1A1 inh 32µM (no result: PNC inhibitor, Lamin A splicing, HPGD block)
COc1ccc(C(=O)NC=C2C(=O)OC(C)(C)OC2=O)cc1	ALDH1A1 inh 13µM (no result: PNC inhibitor, Lamin A splicing, HPGD block)
COc1ccc(-n2ncc(C(=O)N3CCc4ccccc4C3)c2C2CCN(C(=O)OC(C)(C)C)CC2)cc1	none (no result: ALDH1A1 inh, PNC inhibitor, HPGD block, Luc counter)
CC(OC(=O)Cc1coc2cc3c(cc12)CCC3)C(=O)NCc1ccc2c(c1)OCO2 (stereo not given)	none
Cc1ccc(CN2CCN(Cc3c[nH]c4ccccc34)CC2CCO)o1 (stereo not given)	none (no result: PNC inhibitor, Lamin A splicing, HPGD block)
O=C(CN1C(=O)c2ccccc2S1(=O)=O)NCc1ccccn1	none
N#Cc1cc(Oc2cccnc2)c(Oc2cccnc2)cc1C#N	PNC inhibitor -111
COc1ccc(C(=O)NCCn2ccc3ccccc32)c(OC)c1	ALDH1A1 inh 10µM, Lamin A splicing inconclusive, HPGD block inconclusive
Cc1c(Cc2ccccc2)sc(/N=C/c2ccc3ccccc3c2)c1C(N)=O	ALDH1A1 inh inconclusive, PNC inhibitor -103, Lamin A splicing inconclusive, HPGD block inconclusive
COC(=O)C1Sc2[nH]c(=O)sc2C(c2ccc(Cl)cc2)C1C(=O)OC (stereo not given)	ALDH1A1 inh 11.2µM
CC[n+]1c(/C=C/N(C)c2ccccc2)oc2ccc(F)cc21	ALDH1A1 inh 14µM, Lamin A splicing inconclusive
CC(=O)c1cccc(NC=C2C(=O)OC3(CCCCC3)OC2=O)c1	ALDH1A1 inh 2.2µM
O=C1C(=C2SCCCS2)CC/C1=C\c1ccc(F)cc1	Luc counter 11µM
c1nnc(NC2=NCCC2)s1	PNC inhibitor -111
CCOC(=O)c1cc(-c2ccc(OC)cc2)n(CCC(=O)NCc2ccc(OC)cc2)c1C	none (no result: ALDH1A1 inh, PNC inhibitor, HPGD block, Luc counter)
COC(=O)N1[C@H](C)C=C[C@]1(Cc1ccccc1)C(=O)NCc1ccc(C)o1	ALDH1A1 inh inconclusive (no result: PNC inhibitor, Lamin A splicing)
COc1ccc(N=N/C(=C\O)C(=O)c2ccco2)cc1	ALDH1A1 inh 7.9µM (no result: PNC inhibitor, HPGD block)
Cc1ccc2c(CC(=O)NCc3ccco3)coc2c1C	ALDH1A1 inh 25.1µM, Lamin A splicing inconclusive, HPGD block 2.82µM
CCC(=O)N1CC2(CC(c3cccc([N+](=O)[O-])c3)=NO2)C[C@H]1C(=O)NCC(N)=O (stereo not given in full)	none
O=C(CN1C(=O)C2(OCCO2)c2ccccc21)c1ccc(Br)cc1	ALDH1A1 inh 14µM, PNC inhibitor inconclusive, Lamin A splicing inconclusive (no result: HPGD block, Luc counter)
COC(=O)C1=C2SC(C)C(=O)N2C(N)=C(C#N)C1c1ccc(OC)c(OC)c1 (stereo not given)	ALDH1A1 inh 13µM, Lamin A splicing inconclusive, HPGD block inconclusive
COc1ccccc1N1CCN(c2ccc([N+](=O)[O-])cc2Cl)CC1	ALDH1A1 inh inconclusive, PNC inhibitor inconclusive, Lamin A splicing inconclusive
COC(=O)c1sc(NC(=O)Cc2cccs2)nc1C	ALDH1A1 inh 13µM, PNC inhibitor inconclusive
COc1ccc(CN2CC(C(=O)NCCN3CCOCC3)CC2=O)cc1 (stereo not given)	PNC inhibitor -90
CCN(CC)c1ccc(N=Cc2ccc(N(CC)CC)cc2O)cc1	ALDH1A1 inh 1.8µM, PNC inhibitor inconclusive, Lamin A splicing inconclusive
O=C(CSc1nnnn1-c1ccccc1)N1CCc2ccccc2C1	ALDH1A1 inh 20µM
Cc1cc(C)c(NS(=O)(=O)c2ccc(-c3coc(C)n3)cc2)c(C)c1	none (no result: ALDH1A1 inh, PNC inhibitor, HPGD block, Luc counter)
S=c1nc[nH]c2c1sc1nc(N3CCOCC3)c3c(c12)CCCC3	ALDH1A1 inh 1.4µM, Lamin A splicing inconclusive (no result: PNC inhibitor, HPGD block)
C=CCN1/C(=C(\C#N)C2=NS(=O)(=O)c3ccccc32)N(C)c2ccccc21	HPGD block 14µM
COC(=O)CC1C(C)(C)C(=O)C2CC3=C4CC(=O)OC(c5ccoc5)[C@]4(C)CCC3[C@@]1(C)C2=O (stereo not given in full)	none (no result: PNC inhibitor, Lamin A splicing)
O=C(c1csnn1)N1CCC2(CCCN(c3ccccn3)C2)CC1	ALDH1A1 inh inconclusive (no result: PNC inhibitor, Lamin A splicing)
CCOc1ccc(Nc2ncnc3c2cnn3-c2ccccc2)cc1	none
CC(C)(Oc1ccc(-c2cccc3ccccc23)cc1)C(=O)O	none (no result: PNC inhibitor, Lamin A splicing)
CCN1C(=O)[C@H]2[C@H]3[C@H](O)[C@H](O)C/C(=N/NC(=O)OCc4ccc(OC)cc4)[C@@H]3CC[C@@H]2C1=O	none (no result: PNC inhibitor, Lamin A splicing, HPGD block, Luc counter)

Compound activity as filed in PubChem BioAssay.
